Laboratory results taken from PubChem BioAssay.

system: Human papillomavirus type 1a protein E7 (residues 44-93); experiment: small molecules binding HPV E7 44-93 – biochemical, small-molecule microarray, residues 44-93, 635 nm fluorescence, primary screen (AID 1108); settings: fluorescence 635 nm, higher = more signal;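 further: E7 fragment applied at 1 µg/mL in TBST for 1 h at 4 C; score combines spot fluorescence with its signal to noise ratio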

SMILES	composite z-score
CO[C@H]1COC(=O)[C@@H](C)COC(=O)[C@H](Cc2ccccc2)NC(=O)CC=C[C@H]1C	0.334
C=CCC(OC(C)=O)[C@@H]1[C@@H](N(Cc2cccc3ccccc23)C(=O)c2ccc(C)cc2)c2cc(OCCCO)ccc2N1C(=O)c1ccc(-c2ccccc2)cc1 (stereo partly drawn)	0.479
CC(C)[C@H]1NC(=O)[C@@]23C(=O)N[C@@H](Cc4ccccc4)C2[C@H](C)[C@@]2(C)O[C@H]2C3/C=C/C/C=C\CNC(=O)[C@H](C)NC1=O (stereo partly drawn)	-0.473
CO[C@H]1COC(=O)[C@@H](Cc2ccccc2)NC(=O)[C@@H](C)COC(=O)CC=C[C@@H]1C	-0.661
CN1CCC(CCCO)=CC1C1CC1 (stereo not drawn)	-0.416
CC(C)[Si]1(C(C)C)OCc2cc(C3CC3)nc(-c3ccccc3)c21	-0.84
O=C1c2ccccc2[C@](Cc2ccccc2I)(C(=O)O)[C@H](c2ccc(CO)cc2)N1C1CCCCC1	1.02
C[C@@H]1NC(=O)CC=C[C@@H](C)[C@@H]2C=C[C@H](O)[C@@H](COC(=O)[C@H](C)NC(=O)CC=C[C@@H](C)[C@@H]3C=C[C@H](O)[C@@H](COC1=O)O3)O2	0.0804
C=CCc1cccc([C@@H]2[C@@H](C)CC[C@H]3C(=O)N4[C@H](c5cccc(CC=C)c5)[C@@H](C)CC[C@H]4C(=O)N23)c1	0.227
C=CC[C@@]12N=C(c3ccc(OCCCO)cc3)O[C@@H]1c1ccccc1CN(Cc1ccccc1)C2=O	1.17
COc1ccc([C@H]2C[C@H]3C(Br)=C[C@]2(OC)C(=O)[C@]32CO2)cc1	-0.681
C=CCOC(=O)[C@@H]1[C@H]2C(=O)O[C@H](c3ccccc3)[C@H](c3ccccc3)N2[C@H](c2ccc(OCCOC(=O)[C@H]3C[C@H]4C(=O)N5CCC[C@H]5C(=O)N4[C@H]3c3ccc(O)cc3)cc2)[C@@]12C(=O)Nc1ccccc12	-0.747
CC(=O)NCCCC[C@@H]1NC(=O)[C@@H]2C[C@H](C(=O)NCc3ccc(F)cc3)[C@H](c3cccc(OCCO)c3)N2C1=O	0.843
O=C(CS)NCCCCCNC(=O)[C@H]1C[C@H]2C(=O)N3CCC[C@H]3C(=O)N2[C@H]1c1ccc(O)cc1	-0.295
C=C(COC)/C(=C/C[C@H](OC(C)=O)c1ccc(OCCO)cc1)c1cnc2ccccc2c1	0.5
COc1cc([C@@H]2N[C@H](C(=O)O)Cc3c2[nH]c2ccccc32)cc(OC)c1OC	0.297
C=CC[C@@]1(C(=O)N2CCOCC2)N=C(c2ccc(OCCCO)cc2)O[C@@H]1c1ccccc1	0.0433
COCCOC(=O)N1C(=O)[C@@]2(c3cc(C#CC4=CCCCC4)ccc31)[C@H](c1ccc(O)cc1)N1[C@H](c3ccccc3)[C@H](c3ccccc3)OC(=O)[C@H]1[C@@H]2C(=O)N1CCCCCCC1	1.29
COCCOC(=O)N1C(=O)[C@@]2(c3cc(C#CC4=CCCCC4)ccc31)[C@H](C(=O)NC[C@H](O)c1ccccc1)[C@H]1C(=O)O[C@H](c3ccccc3)[C@H](c3ccccc3)N1[C@@H]2c1ccccc1OCCO	0.453
C=CC[C@]1(C(=O)NCC(O)CO)N=C(c2ccc(OCCCO)cc2)O[C@H]1c1ccccc1 (stereo partly drawn)	-0.72
C=CCC(OC(C)=O)[C@@H]1[C@@H](N(Cc2cc3ccccc3o2)C(=O)c2ccc(C)cc2)c2cc(OCCCO)ccc2N1C(=O)c1ccc2ccccc2n1 (stereo partly drawn)	-0.185
CC(C)NC(=O)[C@@]1(Cc2ccccc2I)c2ccccc2C(=O)N(C2CCCCC2)[C@H]1c1ccc(CO)cc1	1.46
C=C[C@H](OC)[C@@H](OC(=O)Nc1ccc(SC)cc1)c1ccc(OC)c(O)c1	0.318
CCc1cccc(NC(=O)O[C@H]2[C@H](OC(=O)Nc3ccccc3)[C@@H](OC(=O)Nc3ccccc3)[C@@H](OC)O[C@@H]2CO)c1	1.51
COCCOC(=O)N1C(=O)[C@@]2(c3cc(C#CCC(C(=O)OC)C(=O)OC)ccc31)[C@H](C(=O)N1CCN(c3ncccn3)CC1)[C@H]1C(=O)O[C@H](c3ccccc3)[C@H](c3ccccc3)N1[C@@H]2c1ccc(O)cc1	0.435
COc1ccc(-c2cc3c(c(-c4ccccc4)n2)[Si](C(C)C)(C(C)C)O[C@H]3c2ccccc2)cn1	0.656
CCC(=O)[C@]12O[C@@]3([C@@H]4C(=O)OCC[C@@H]41)N(Cc1ccccc1)C(C)=C(C(=O)OC)[C@@H](c1ccccc1)N3C2=O	-2.88
CO[C@@H]1COC(=O)[C@H](C)NC(=O)CC=C[C@@H](C)[C@H](NS(=O)(=O)c2ccc(C)cc2)COC(=O)CC=C[C@@H]1C	-0.232
